# Assay results reported in PubChem BioAssay.
# Activity calls are given as the source filed them.
# Target: Torsin-1A-interacting protein 2 (Homo sapiens) (UniProt Q8NFQ8)
# Assay: small molecules binding lysate-expressed LULL1 – cell lysate, human LULL1 lysate, 635/667 nm fluorescence, primary screen (AID 1092);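 also: probe is lysate of COS7 cells overexpressing human LULL1; score merges per-feature 667 nm fluorescence with signal-to-noise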
# Settings: small-molecule microarray, hLULL1 lysate binding, 635 nm fluorescence; higher = more signal
# Chain of Torsin-1A-interacting protein 2 (Homo sapiens) (Q8NFQ8 whole entry, looked up): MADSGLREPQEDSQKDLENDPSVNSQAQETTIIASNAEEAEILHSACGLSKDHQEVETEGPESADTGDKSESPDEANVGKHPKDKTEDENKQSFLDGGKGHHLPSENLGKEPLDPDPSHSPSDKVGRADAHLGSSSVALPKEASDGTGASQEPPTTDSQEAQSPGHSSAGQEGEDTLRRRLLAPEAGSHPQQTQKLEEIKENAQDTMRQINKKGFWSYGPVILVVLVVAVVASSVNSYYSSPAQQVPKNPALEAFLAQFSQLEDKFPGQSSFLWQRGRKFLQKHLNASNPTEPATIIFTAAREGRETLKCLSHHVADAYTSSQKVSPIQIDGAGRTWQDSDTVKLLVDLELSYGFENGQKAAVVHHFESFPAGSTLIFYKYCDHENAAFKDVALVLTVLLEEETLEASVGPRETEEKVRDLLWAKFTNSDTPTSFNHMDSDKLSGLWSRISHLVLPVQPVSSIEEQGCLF
row,SMILES,composite z-score
1,CC(C)C(O)C1C=CC2C(=O)N(c3ccccc3)C(=O)C2N1Nc1ccccc1 (configuration not stated),3.42
2,CC(C)C(CO)N1C(=O)[C@@H]2[C@H]3C(=O)OCC=C[C@H]3OC23C=CCN(c2ccc(Cl)cc2)C(=O)[C@@H]13 (some centres not stated),-0.0004
3,CCOC(=O)C[C@H]1[C@H](OC(=O)Cc2ccc3c(c2)OCO3)[C@@H](NC(=O)c2ccc3ccccc3n2)c2cc(OCCCO)ccc2N1C(=O)c1ccc2ccccc2n1,1.03
4,CCCC=C(CCC)[C@@H](NC(=O)C(C)(C)C)c1ccc(C(=O)OC)cc1,3.12
5,COC(=O)[C@@]1(Cc2ccccc2)[C@H]2c3cc(C(=O)N4CCCC4)n(CCc4ccccn4)c3C[C@H]2CN1C(=O)c1ccccc1,3.93
6,CC(C)c1ccc(NN2C(C(O)c3ccc(C#N)cc3)C=CC3C(=O)N(c4ccccc4)C(=O)C32)cc1 (configuration not stated),3.36
7,COc1ccc([Si](C)(C)[C@H]2[C@H](CC(=O)N3Cc4ccccc4C[C@H]3CO)O[C@@]3(C(=O)N(Cc4ccc(N5CCOC5=O)cc4)c4ccccc43)[C@@H]2C)cc1,1.25

# Tested on: not listed separately
# Assay: optical density change of DRC41 E. coli – strain DRC41, OD650, 24 h, E. coli filamentation project, primary screen (AID 1093);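 also: MC1000 strain lacking acrAB efflux and sulA so SOS filamentation is blocked; test concentration not given here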
# Settings: E. coli DRC41 growth, higher = more signal, called active from +8 up or from −8 down
row,SMILES,z-score
1,COCC(=C=CC[C@H](O)c1ccc(OCCO)cc1)CCO,0.399 (inactive)
2,CCOC(=O)C[C@H]1[C@H](OC(=O)Cc2ccc3c(c2)OCO3)[C@@H](NC(=O)c2ccc3ccccc3n2)c2cc(OCCCO)ccc2N1C(=O)c1ccccc1,0.887 (inactive)
3,COc1ccc([Si](C)(C)[C@@H]2[C@@H](CC(=O)N3CCC[C@H]3CO)O[C@]3(C(=O)N(Cc4cccc(N5C(=O)COc6ccccc65)c4)c4ccccc43)[C@H]2C)cc1,0.222 (inactive)
4,COc1ccc(CCNC(=O)[C@@H]2c3ccccc3C(=O)N(C3CCCCC3)[C@H]2c2ccc(CO)cc2)cc1,-1.14 (inactive)
5,NCCCCCNC(=O)[C@@H]1C[C@@H]2C(=O)N[C@@H](CCCCN)C(=O)N2[C@@H]1c1ccc(O)cc1,-0.0616 (inactive)
6,NC(=O)[C@H]1[C@@H]2C(=O)O[C@@H](c3ccccc3)[C@@H](c3ccccc3)N2[C@@H](c2ccc(OCCO)cc2)[C@]12C(=O)Nc1ccc(C#CCCO)cc12,-0.595 (inactive)
7,CCCCC(O)C1C=CC2C(=O)N(C)C(=O)C2N1N(c1ccccc1)c1ccccc1 (configuration not stated),-1.8 (inactive)
8,CCCC[C@@H](O)C1=C(COC)C[C@H]2C(=O)N(C)C(=O)[C@H]2[C@H]1CO,1.1 (inactive)
9,C=C(COC)/C(=C/C[C@H](OC(=O)c1ccncc1)c1ccccc1OCCO)c1cc(C(=O)OC)ccc1OC,0.0572 (inactive)
10,COC(=O)C1(CC(C)C)C=C2C(=C(c3ccccc3)C(=O)C2C)CN1 (configuration not stated),-0.326 (inactive)
11,CCOc1cc(C(O)C2C=CC3C(=O)NC(=O)C3N2Nc2ccc(Cl)cc2Cl)ccc1O (configuration not stated),-0.847 (inactive)
12,Cc1ccc(S[C@]2(C(=O)NC(C)C)CC(=O)N(Cc3cc(C(F)(F)F)cc(C(F)(F)F)c3)[C@@H]2c2ccc(CO)cc2)cc1,-0.0937 (inactive)
13,CCCCCCCCCC(O)C1C=CC2C(=O)N(c3ccccc3)C(=O)C2N1Nc1cc(OC)c(OC)c(OC)c1 (configuration not stated),-3.91 (inactive)
14,COc1cc(C(O)C2C=CC3C(=O)N(C)C(=O)C3N2Nc2ccccc2)cc(OC)c1OC (configuration not stated),0.238 (inactive)
15,CCOC(=O)C1=C[C@@H](C(C)C)N(S(=O)(=O)c2ccc(C)cc2)[C@H]1c1ccc(C(F)(F)F)cc1,-0.961 (inactive)
16,CC(C)C(CO)N1C(=O)[C@@H]2C3C(=O)OCCC/C=C\[C@H]3OC23C=CCN(c2ccc4ccccc4c2)C(=O)[C@@H]13 (some centres not stated),-0.395 (inactive)
17,CCCCN1CC=CC23O[C@@H]4/C=C\CCCOC(=O)C4[C@H]2C(=O)N(CCO)[C@@H]3C1=O (some centres not stated),2.12 (inactive)
18,CC(C)C(CO)N1C(=O)[C@@H]2C3C(=O)OCCC/C=C\[C@H]3OC23C=CCN(Cn2nnc4ccccc42)C(=O)[C@@H]13 (some centres not stated),0.167 (inactive)

row,SMILES,z-score
1,C=CC[C@@]1(C(=O)NCCCOC)N=C(c2ccc(OCCCO)cc2)O[C@@H]1c1ccccc1N=[N+]=[N-],1.24 (inactive)
2,C=CCNC(=O)[C@@H]1[C@H]2C(=O)O[C@H](c3ccccc3)[C@H](c3ccccc3)N2[C@H](c2ccccc2OCCO)[C@@]12C(=O)N(C(=O)OCCOC)c1ccc(C#CC3(O)CCCCCC3)cc12,1.41 (inactive)
3,COCCOC(=O)N1C(=O)[C@@]2(c3cc(C#CCC(C(=O)OC)C(=O)OC)ccc31)[C@H](c1ccc(OCCO)cc1)N1[C@H](c3ccccc3)[C@H](c3ccccc3)OC(=O)[C@H]1[C@@H]2C(=O)N1CCc2cc(OC)c(OC)cc2C1,0.713 (inactive)
4,C=CCN1C(=O)[C@]2(CCC(=O)OC(C)(C)C)N=C(c3ccc(OCCCO)cc3)O[C@@H]2c2ccccc21,1.06 (inactive)
5,C#CCN(Cc1ccccc1Br)[C@H](/C=C/c1ccccc1)[C@@H](O)Cc1ccccc1,1.44 (inactive)
6,O=C1N(CCS(=O)(=O)c2ccccc2)c2ccccc2[C@H]2OC(c3ccc(OCCCO)cc3)=N[C@@]12Cc1ccccc1,0.611 (inactive)
7,COCCOC(=O)N1C(=O)[C@@]2(c3cc(C#CC4(O)CCCCCC4)ccc31)[C@H](c1ccc(O)cc1)N1[C@H](c3ccccc3)[C@H](c3ccccc3)OC(=O)[C@H]1[C@@H]2C(=O)N1CCN(c2ncccn2)CC1,-0.321 (inactive)
8,CO[C@H]1O[C@H](CO)[C@@H](OC(=O)Nc2ccccc2)[C@H](OC(=O)c2cc3ccccc3[nH]2)[C@H]1OC(=O)c1cc2ccccc2[nH]1,0.0433 (inactive)
9,O=C1O[C@@H](c2ccccc2)[C@@H](c2ccccc2)N2[C@@H](c3ccc(OCCO)cc3)[C@]3(C(=O)Nc4ccc(C#CC5=CCCCC5)cc43)[C@@H](C(=O)NC[C@H](O)c3ccccc3)[C@H]12,-0.749 (inactive)
10,CC1CC/C=C\[C@H]2OC34C=CCN(c5ccc6ccccc6c5)C(=O)[C@H]3N(CCCO)C(=O)[C@@H]4C2C(=O)O1 (some centres not stated),-0.696 (inactive)
11,CC(C)C(O)C1C=CC2C(=O)N(c3ccccc3)C(=O)C2N1Nc1ccccc1 (configuration not stated),-0.304 (inactive)
12,CC(C)C(CO)N1C(=O)[C@@H]2[C@H]3C(=O)OCC=C[C@H]3OC23C=CCN(c2ccc(Cl)cc2)C(=O)[C@@H]13 (some centres not stated),0.669 (inactive)
13,CCOC(=O)C[C@H]1[C@H](OC(=O)Cc2ccc3c(c2)OCO3)[C@@H](NC(=O)c2ccc3ccccc3n2)c2cc(OCCCO)ccc2N1C(=O)c1ccc2ccccc2n1,2.22 (inactive)
14,CCCC=C(CCC)[C@@H](NC(=O)C(C)(C)C)c1ccc(C(=O)OC)cc1,-0.447 (inactive)
15,COC(=O)[C@@]1(Cc2ccccc2)[C@H]2c3cc(C(=O)N4CCCC4)n(CCc4ccccn4)c3C[C@H]2CN1C(=O)c1ccccc1,0.026 (inactive)
16,CC(C)c1ccc(NN2C(C(O)c3ccc(C#N)cc3)C=CC3C(=O)N(c4ccccc4)C(=O)C32)cc1 (configuration not stated),-1.27 (inactive)
17,COc1ccc([Si](C)(C)[C@H]2[C@H](CC(=O)N3Cc4ccccc4C[C@H]3CO)O[C@@]3(C(=O)N(Cc4ccc(N5CCOC5=O)cc4)c4ccccc43)[C@@H]2C)cc1,-0.167 (inactive)
